{"source": "PubChem BioAssay (NCI)", "note": "This is part of a sample that, as a whole, favours compounds with a hit. Of some 83,000 tested, about 20% had one in any assay.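 For each line, cells grew in 96-well plates with the test compound present at a single concentration for 48 hours.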 Unmarked numbers belong to inactive results. Calls of active or inactive are those of the source. The calls were made as follows: active = growth percent below 10; inactive = the rest."}
{"test_system": "OVCAR-4 ovarian", "assay": "NCI-60 one-dose screen, 48 h (100 = growth as untreated, 0 = no growth, -100 = all killed)", "conditions": "10 µM unless noted"}
{"compound": "COc1ccc(C(=O)c2cc(OC)c(OC)c(OC)c2OC)cc1O", "growth": "83.9%"}
{"compound": "O=C(CN1CCN(c2cc3c(cc2F)c(=O)c(C(=O)N/N=C/c2ccccc2O)cn3C2CC2)CC1)N/N=C\\c1ccccc1O", "growth": "19.8%"}
{"compound": "O=c1[nH]c2ccc(Br)cc2c2c1C(c1ccc(Cl)cc1)c1c(ncn3nc(-c4ccco4)nc13)O2", "note": "(centres undefined)", "growth": "67.5%"}
{"compound": "Cc1cc(N/N=C/c2nc(-c3ccccc3)oc2C)c2cc(Br)ccc2n1", "growth": "1.21% (active)"}
{"compound": "C=CCSc1n[nH]c(-c2cccs2)n1", "growth": "107%"}
{"compound": "COC1=C(OC)C(=O)C(CCCCCCCCCC[P+](c2ccccc2)(c2ccccc2)c2ccccc2)=C(C)C1=O", "growth": "2.19% (active)"}
{"compound": "COc1ccc(C(=O)N2NC(=O)/C(=C/c3ccc(F)cc3)N=C2c2ccccc2)cc1", "growth": "109%"}
{"compound": "C/C=C/C1=CN2C(=O)c3cc(OC4OC(C)C(NC)C(C)(O)C4O)c(C)cc3N=C[C@@H]2C1", "note": "(some centres undefined)", "growth": "6.47% (active)"}
{"compound": "Cc1ccc2[nH]c(=O)c3c(c2c1)Oc1ncn2nc(-c4ccco4)nc2c1C3c1ccc(Cl)cc1", "note": "(centres undefined)", "growth": "87.9%"}
{"compound": "CCCCCCCCCCCCCCCCCCNC(=O)[C@H]1CSC(c2cccs2)N1", "note": "(some centres undefined)", "growth": "42.2%"}
{"compound": "FC(F)(F)c1ccccc1-c1cn2c(ccc3ccccc32)n1", "growth": "95.2%"}
{"compound": "CCn1c2ccccc2c2cc(NC(=O)Nc3ccc([N+](=O)[O-])cc3C)ccc21", "growth": "44.2%"}
{"compound": "CCOC(=O)c1cc(C(=O)c2cc(OC)c(OC)c(OC)c2)n2c1ccc1ccccc12", "growth": "40.8%"}
{"compound": "O=C1c2ccccc2-c2ccccc2C1(Cl)Cl", "growth": "-98.6% (active)"}
